Screening results: PubChem, several laboratories
proKLK7 act = activates the human kallikrein-7 zymogen; P49862; purified proKLK7, EDANS-DABCYL substrate fluorescence; 100% is mature enzyme control, 0% vehicle; activation, % at 7 µM; 370,000 tested, 0.9% active; AID 652039;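 active means activation above the mean of all tested compounds plus 3 SD, computed per campaign excluding outliers beyond control limits, cut at about 13% in these data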
Target sequence (P49862 whole entry, looked up): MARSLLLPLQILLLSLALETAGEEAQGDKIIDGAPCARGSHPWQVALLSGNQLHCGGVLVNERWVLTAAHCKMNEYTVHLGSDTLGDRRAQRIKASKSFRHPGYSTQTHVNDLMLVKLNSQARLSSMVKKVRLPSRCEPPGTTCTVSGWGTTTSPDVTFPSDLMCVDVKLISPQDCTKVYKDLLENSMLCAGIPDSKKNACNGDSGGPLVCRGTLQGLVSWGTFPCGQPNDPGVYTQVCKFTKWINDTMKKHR
FAS-TE inh = FAS thioesterase (human) inhibition; recombinant FAS-TE, OMFH fluorogenic substrate, fluorescence endpoint; 360,000 tested, 0.67% active; inhibition, % at 15 µM; AID 602261;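 active means compounds whose normalised, plate-corrected inhibition of enzyme fluorescence in the single-dose primary screen is 50% or more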;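 further: 0% = DMSO with enzyme and 100% = substrate without enzyme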
ADAM17 inh = inhibitors of human ADAM17 | P78536 | recombinant ADAM17, EDANS/DABCYL FRET peptide cleavage | inhibition, % at 6.95 µM | 370,000 tested, 0.83% active;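 active means inhibition above the mean of compounds lying between control limits plus 3 SD, set per campaign, cut at about 8.5% in these data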;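 further: 0% = DMSO-only wells as the low control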
ADAM10 inh = inhibits human ADAM10; O14672; recombinant ADAM10, EDANS/DABCYL FRET peptide cleavage, 3 h; inhibition, % at 7 µM; 370,000 tested, 0.62% active; AID 720582;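 active means inhibition above a per-campaign cutoff equal to the mean of compounds falling between control-based bounds plus 3 SD, cut at about 20% in these data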;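 further: 0% = DMSO wells while the 100% control is not disclosed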
NR3A LBD binder = modulators (binders) of human NR3A ligand-binding domain; NR3A LBD differential scanning fluorimetry, Tm shift; 0% = protein alone, 100% = glycine-bound protein; Tm shift relative to glycine control, % at 25 µM; 340,000 tested, 2.5% active; AID 1259313;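 active means melting temperature shift of at least 10% of the positive control shift, at one fixed dose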
KLK7 act conf = proKLK7 activation, confirmation | 3,200 tested, 68% active | shares compounds with proKLK7 act | activation, % at 7 µM | AID 686949 | purified proKLK7, EDANS-DABCYL substrate fluorescence; scaled: vehicle 0, mature enzyme 100;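 active means activation, as change over the incubation, above the mean of all tested compounds plus 3 SD, cut at about 13% in these data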
EDANS-DABCYL int = optically interferes with EDANS-DABCYL signal, flagging KLK7 hits | EDANS-DABCYL substrate fluorescence interference, no enzyme, 4 h; solvent 0%, active enzyme control 100% | activation, % at 7 µM | 3,200 tested, 80% active | AID 686952 | shares compounds with proKLK7 act;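 active means activation above the all-compound mean plus 3 SD, ignoring values outside control-based bounds, cut at about 4.8% in these data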;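 further: value is the 4 h activation minus the activation read at time zero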
EDANS interf = optically interferes with EDANS-DABCYL fluorescence, kallikrein-7 activator counter-screen; EDANS-DABCYL peptide fluorescence interference, no enzyme; EC50, µM; 250 tested, 20% active; shares compounds with proKLK7 act;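 active means compounds that raise the fluorescence signal in this interference counterscreen, with EC50 at or below 10 µM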;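 further: intact quenched peptide substrate alone read at 355 nm excitation and 520 nm emission; signal is fluorescence gain from T0 to T4 after four hours at room temperature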
* hit, by the source's call; i = inactive; · = no result shown. In the library only some 4.6% were active in any assay of this set; here they are far more common.

SMILES	proKLK7 act	FAS-TE inh	ADAM17 inh	ADAM10 inh	NR3A LBD binder	KLK7 act conf	EDANS-DABCYL int	others
COc1ccccc1N1CCN(S(=O)(=O)c2ccc3nc(-c4ccccc4)[nH]c3c2)CC1	-1	30	6	12	7	·	·
COC(=O)C1=CN(C)C=C(C(=O)OC)C1c1ccsc1	33*	-4	i	i	1	16*	24*
Cc1cccc(C2Nc3ccccc3C(=O)N2c2ccccc2)n1 (stereo unspecified)	19*	-3	-343	i	0	40*	43*
COc1ccc(C2C(C(=O)Nc3ccc(Cl)cc3)CCC(=O)N2c2ccc(OC)cc2)cc1 (stereo unspecified)	0	·	5	6	·	·	·
N#Cc1ccccc1NC(=S)NC(=O)c1cccs1	14*	1	-20	-40	1	14*	16*
CSc1ccc(/C=C/C(=O)c2ccc(O)cc2)cc1	28*	3	-3	-11	11*	2	2
CN1[C@H](Cc2ccccc2)COc2cccc(N3CCCC3)c2S1(=O)=O	1	·	-3	-1	·	·	·
COc1cc2cc(CN(CCCN3CCOCC3)Cc3nnnn3Cc3ccccc3)c(=O)[nH]c2cc1OC	15*	-1	-223	i	-1	-12	-8
Cc1ccc(N(CC(=O)Nc2cc(Cl)ccc2Oc2ccccc2)S(C)(=O)=O)cc1C	0	24	2	7	-26	·	·
C[C@H](O)[C@@H]1C(=O)N2CCc3c([nH]c4ccccc34)[C@@H]2C[C@@H]1N(C)C(=O)c1ccco1	51*	-4	i	i	·	55*	60*
O=C(NNC(=O)c1cc(Br)ccc1O)c1csc(N2CCOCC2)n1	·	8	·	·	-9	·	·
CCC(NC(=O)OC(C)(C)C)C(=O)Oc1ccc2c3c(c(=O)oc2c1)CCC3 (stereo unspecified)	107*	30	i	i	1	664*	670*
COC(=O)C1=C(C)N(Cc2cccc(C(F)(F)F)c2)C(=NCc2cc(OC)c(OC)c(OC)c2)NC1c1cccc(Cl)c1 (stereo unspecified)	0	·	-5	-9	·	·	·
COc1ccc(C2Nc3ccccc3C(=O)N2NS(C)(=O)=O)cc1 (stereo unspecified)	61*	-6	-144	-480	-2	11	11*
CCOC(=O)c1csc(NC(=O)C2CCCN(S(=O)(=O)c3ccc([N+](=O)[O-])cc3)C2)n1 (stereo unspecified)	0	·	4	5	·	·	·
NC(=O)c1c(N)[nH]c(C(=O)c2ccccc2)c1-c1ccc2c(c1)OCO2	0	·	1	-19	·	·	·
Cc1cccn2c(=O)c3cc(C(=O)NC4CCCC4)c(=N)n(CC4CCCO4)c3nc12 (stereo unspecified)	81*	-2	i	i	1	-30	-34
COc1ccc2c(c1)C(NC(=O)C(F)(F)F)CC21CCCCC1 (stereo unspecified)	0	·	-1	4	·	·	·
CNc1cnc(-c2ccc(C(=O)N3CCOCC3)cc2)cn1	20*	-4	i	i	·	20*	22*
CN1[C@H](Cc2ccccc2)COc2cccc(F)c2S1(=O)=O	-1	·	-3	-4	·	·	·
Nc1ccc(N=Nc2ccccc2O)c(N)c1	40*	8	-14	-59	6	101*	99*
C=CCn1c(SCC(=O)Nc2ccc(-c3nc4ccc(C)cc4s3)cc2)nnc1-c1ccccc1	26*	-1	-142	i	-13	67*	67*
COC(=O)[C@]12C[C@H](CC(=O)N3CCN(C(=O)C4CC4)CC3)C(=O)N(Cc3ccccc3)C1=C[C@H](C(C)(C)C)O[C@@H]2C	0	·	-4	-4	·	·	·
Cc1nn(-c2ccccc2)c2sc(C(=O)OC3CCOC3=O)cc12 (stereo unspecified)	20*	8	-131	-387	-5	11	13*
C/C(=N\Nc1nc(N)cc(Cl)n1)c1ccc(F)cc1	0	-4	-2	-5	1	·	·
SMILES	proKLK7 act	FAS-TE inh	ADAM17 inh	ADAM10 inh	NR3A LBD binder	KLK7 act conf	EDANS-DABCYL int	others
O=C(COC(=O)c1cc(Cl)ccc1O)NCC1CCCO1 (stereo unspecified)	46*	-3	-14	-37	-1	80*	83*
N#Cc1nc(-c2cccs2)oc1N1CCOCC1	15*	-1	i	i	-1	40*	49*
CCCC(=O)N1CCC[C@]2(CC[C@@H](CCC(=O)N(CC)CC)O2)C1	0	·	-1	-2	·	·	·
Nc1[nH]c(C(=O)c2ccccc2)c(-c2cccc3ccccc23)c1C(=O)c1c(-c2ccccc2)[nH]c2ccccc12	·	·	2	5	·	·	·
CCNC(=S)NNC(=O)CSc1nnc(-c2ccccc2)n1-c1ccc(Cl)cc1	0	·	-2	1	·	·	·
Oc1ccccc1C1OCC2(CO1)COC(c1ccccc1O)OC2 (stereo unspecified)	1	-9	0	-1	-7	·	·
COc1cc(OC)cc(C(=O)Nc2cccc(C(C)=O)c2)c1	0	-1	1	-1	1	·	·
CN(C(=O)c1cc2c(=O)n3ccccc3nc2n1C)C1CCCCC1	69*	-2	i	i	5	74*	81*
CCN(CC)c1nc2ccccc2nc1C(C#N)C(=O)NCCCOC (stereo unspecified)	14*	0	-194	i	-8	33*	37*
COc1ccc(-c2ccc3nnc(SCC(=O)N4CCCC4)n3n2)cc1	15*	-5	-120	-368	0	17*	13*	EDANS interf=>70
CC(C)c1ccc(NC(=O)COC(=O)[C@H](CCC(N)=O)NC(=O)c2ccc(F)cc2)cc1	0	9	0	0	-1	·	·
N=c1c(C(=O)NCCN2CCOCC2)cc2c(=O)n3ccccc3nc2n1CCc1ccccc1	24*	-2	-349	i	2	8	11*
CCCc1cc(NCCCCO)n2c(nc3ccccc32)c1C#N	25*	-3	i	i	1	-20	-12
CCOc1ccc(-c2cc(C(=O)NCCCN3CCN(CC)CC3)c3ccccc3n2)cc1	57*	-6	-385	i	2	-17	-20
